# Results: PubChem BioAssay (NCATS)
# Records with an inconclusive call do not appear. Activity calls are given as the source filed them. The call rests on the fitted dose curve; in most records, active means well fitted inhibition curve with a large enough effect; inconclusive means small, poorly fitted or top-dose-only effect; inactive means no such curve, though single readings can be large or run the other way.
# Experiment: qHTS Screen of the MIPE 4.0 Collection Against Ewings Sarcoma (TC71) (AID 1259253); further: nearly all actives have a fitted effect of over 40% in size;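 on viability (% of DMSO): 100% = DMSO-treated cells and 0% = medium-only wells without cells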
# Settings: TC71 Ewing sarcoma viability, CellTiter-Glo, 48 h; series mostly up to 45.8 µM; viability (% of DMSO): at the top concentration
# Excerpt: There is a large unmet medical need for treatments for Ewing sarcoma, a pediatric sarcoma. We sought to identify compounds that inhibited Ewing sarcoma cells in vitro with the goal to then test promising drugs in two drug combinations in vitro to look for synergistic drug combinations. Promising combinations would then proceed to additional validation, including in vivo testing.
# Using the NCATS developed oncology compound library called the Mechanism of Interrogation Plate (MIPE), four Ewing sarcoma cell lines were evaluated (TC32, TC71, RDES, EW8). Compounds, in a 12-point titration series, were incubated with cells for 48 hours and the read out was cell viability (CellTiter-Glo from Promega). These initial experiments were used to select appropriate concentrations of each single agent for subsequent two-drug matrix combinations such that the concentrations in the matrices would span both activity and non-activity.
# Cells, in the log phase of growth, were seeded in 5 uL of RPMI plus 5% FBS, […] L-glutamine, 100 U/ml penicillin and 100 ug/ml streptomycin into 1536-well solid-bottom white tissue culture treated Greiner Bio One Plates (789173-F) using a MultiDrop Combi (Thermofisher Scientific) dispenser and a small sterile cassette. One column was media alone to be used as a :"no cells" control. The plates were then covered with sterilized stainless steel gasketed lids from Kalypsys. After allowing cells to attach for 4 hours, 23 nL of test compound or control (negative control DMSO and positive control 9.2 uM Bortezomib-final) were added from a 1536-well polypropylene compound source plate to each well using a 1536 head pin tool from Kalypsys. Cells were then incubated for 48 hours at 37C, 95% relative humidity and 5% CO2. After 48 hours, plates were removed from the incubator and 3 uL of CellTiter-Glo (Promega) was added using an Aurora Flying Reagent Dispenser Bioraptor. Plates were incubated at room temperature for 10 minutes prior to reading the luminescence on the Viewlux (PerkinElmer). The relative luciferase units are used to calculate the percent activity using the activity of DMSO in the cells and no cells columns for normalization of no inhibition and full inhibition respectively.
# Potency means the concentration at half of the fitted maximal effect.
SMILES,viability (% of DMSO),Potency
CC(=Cc1csc(C)n1)[C@@H]1C[C@H]2O[C@@H]2CCC[C@H](C)[C@@H](O)[C@@H](C)C(=O)C(C)(C)[C@@H](O)CC(=O)O1,39.5% (inactive),–
O=C1CCC[C@@H]2[C@H]3CCCN4CCC[C@@H](CN12)[C@@H]34,117% (inactive),–
CO[C@H]1CCC(O[C@H]2C[C@H]([C@]3(C)CC[C@]4(C[C@H](O)[C@@H](C)[C@@H]([C@@H](C)C=C(C)C(=O)[C@H](C)C[C@H](C)C(=O)O)O4)O3)O[C@]3(O[C@@H]([C@H]4O[C@@](O)(CO)[C@H](C)C[C@H]4C)C[C@H]3C)[C@H]2C)O[C@H]1C (stereo not given in full),–,0.332 µM (active)
C[C@@H]1[C@H](O)[C@@H](C)C=CC=CCCC=CC=CC=CC=C[C@H](O[C@H]2O[C@@H](C)[C@H](O)[C@@H](N)[C@@H]2O)CC2O[C@](O)(C[C@@H](O)[C@H](O)CC[C@@H](O)C[C@@H](O)C[C@@H](O)CC(=O)O[C@H]1C)C[C@H](O)[C@H]2C(=O)O,129% (inactive),–
COc1cc([C@@H]2c3cc4c(cc3[C@@H](O)C3COC(=O)C32)OCO4)cc(OC)c1O (stereo not given in full),–,0.0418 µM (active)
COCC1(CO)C(=O)C2CCN1CC2 (stereo not given),–,2.35 µM (active)
CC(O)=C(C#N)C(=O)Nc1cc(Br)ccc1Br,–,23.5 µM (active)
C[C@@H]1CC[C@H]2[C@@H](C)C(=O)O[C@@H]3O[C@@]4(C)CC[C@H]1[C@]32OO4,–,3.72 µM (active)
Cc1c(C(=O)Nc2cccc(C(F)(F)F)c2)cc(-c2ccccc2)n1CCCN1CCOCC1,–,6.62 µM (active)
C[C@]12Cc3cn[nH]c3C[C@@H]1CC[C@@H]1[C@H]2CC[C@@]2(C)[C@H]1CC[C@]2(C)O,–,2.96 µM (active)
COc1cc2cc(c1Cl)N(C)C(=O)C[C@H](OC(=O)C(C)C)[C@]1(C)O[C@H]1[C@H](C)[C@@H]1C[C@@](O)(NC(=O)O1)[C@H](OC)C=CC=C(C)C2,23.9% (inactive),–
CC(=O)Nc1ccc(OC[C@](C)(O)C(=O)Nc2ccc([N+](=O)[O-])c(C(F)(F)F)c2)cc1,95.6% (inactive),–
CCNC(=O)C[C@@H]1N=C(c2ccc(Cl)cc2)c2cc(OC)ccc2-n2c(C)nnc21,–,2.96 µM (active)
C[C@@]12OC(=O)[C@]1([C@@H](O)[C@@H]1C=CCCC1)NC(=O)[C@H]2CCCl,–,0.0296 µM (active)
Cc1c(N)nc([C@H](CC(N)=O)NC[C@@H](N)C(N)=O)nc1C(=O)N[C@H](C(=O)N[C@@H](C)[C@H](O)[C@@H](C)C(=O)N[C@@H](C(=O)NCCc1nc(-c2nc(C(=O)NCCC[S+](C)C)cs2)cs1)[C@@H](C)O)C(O[C@H]1O[C@H](CO)[C@H](O)[C@@H](O)[C@@H]1O[C@H]1O[C@H](CO)[C@@H](O)[C@H](OC(N)=O)[C@H]1O)c1cnc[nH]1 (stereo not given in full),–,0.526 µM (active)
O=c1cccc2n1CC1CNC[C@H]2C1,105% (inactive),–
Cc1ccccc1-n1c(Cn2cnc3c(N)ncnc32)nc2cccc(C)c2c1=O,–,1.87 µM (active)
O=c1[nH]c2ccc(Cl)cc2c(N[C@@H]2CN3CCC2CC3)c1-c1nc2ccccc2[nH]1,–,0.0418 µM (active)
COc1ccc(N(C(=O)Oc2c(C)cccc2C)c2ccnc(Nc3ccc(N4CCN(C)CC4)cc3)n2)c(OC)c1,–,2.35 µM (active)
Cc1[nH]nc2ccc(-c3cncc(OC[C@@H](N)Cc4c[nH]c5ccccc45)c3)cc12,–,0.372 µM (active)

SMILES,viability (% of DMSO),Potency
CC(=Cc1csc(C)n1)[C@@H]1C[C@H]2O[C@]2(C)CCC[C@H](C)[C@@H](O)[C@@H](C)C(=O)C(C)(C)[C@@H](O)CC(=O)O1,44.5% (inactive),–
CC[C@@H]1[C@@H](C)O[C@@](O)([C@@H](C)[C@H](O)[C@H](C)[C@H]2OC(=O)C=CC=C[C@@H](C)[C@@H]([C@@H](C)[C@@H](O)[C@H](C)[C@@]3(O)C[C@H](O[C@H]4C[C@H](O)[C@H](O)[C@H](C)O4)[C@H](CC)[C@@H](C)O3)OC(=O)C=CC=C[C@@H]2C)C[C@H]1O[C@H]1C[C@H](O)[C@H](O)[C@H](C)O1,–,0.59 µM (active)
Cc1c(C(=O)c2cccc3ccccc23)c2cccc3c2n1[C@H](CN1CCOCC1)CO3,–,26.4 µM (active)
C=C[C@@H]1CN2CCC1C[C@@H]2[C@@H](O)c1ccnc2ccccc12 (stereo not given in full),–,18.7 µM (active)
O=C(Nc1ccncc1)C(=O)c1cn(Cc2ccc(Cl)cc2)c2ccccc12,–,0.132 µM (active)
O=S(=O)(F)Cc1ccccc1,104% (inactive),–
CC(C)(C)[C@]1(O)C[C@@H]2OC(=O)C[C@@]23C(=O)O[C@@H]2OC(=O)[C@H](O)C213 (stereo not given in full),–,20.9 µM (active)
C1=C2CCCN[C@H]2[C@@H]2C[C@H]1[C@@H]1CCCCN1C2,118% (inactive),–
CCOC(=O)Nc1ccc(NCc2ccc(F)cc2)cc1N,–,29.6 µM (active)
CN(C)[C@@H]1C(=O)C(C(N)=O)=C(O)[C@@]2(O)C(=O)C3=C(O)c4c(O)cccc4[C@@](C)(O)[C@H]3[C@H](O)[C@@H]12,126% (inactive),–
C[C@]12CC[C@@H]3[C@@H](CCC4=CC(=O)CC[C@@H]43)[C@@H]1CC[C@@H]2OC(=O)CCc1ccccc1,–,9.35 µM (active)
O=c1[nH]c2ccccc2n1C1CCN(Cc2ccc(-c3[nH]c4cc5ncnc5cc4nc3-c3ccccc3)cc2)CC1,–,20.9 µM (active)
CCC(=O)OC1CCC2C3CCC4=CC(=O)CC[C@@]4(C)C3CC[C@]12C (stereo not given in full),122% (inactive),–
CC(=O)O[C@@]12CO[C@H]1C[C@H](O)[C@@]1(C)C(=O)[C@H](O)C3=C(C)[C@@H](O)C[C@@](O)([C@@H](OC(=O)c4ccccc4)[C@@H]21)C3(C)C,–,23.5 µM (active)
COC(=O)[C@@H](N)CCCN=C(N)N[N+](=O)[O-],122% (inactive),–
CCN1C[C@]2(OC(=O)c3ccccc3NC(C)=O)CC[C@H](OC)[C@@]34[C@H]5CC6[C@@H](OC)C[C@](O)(C(C[C@@H]23)[C@@H]14)[C@@]5(O)[C@@H]6OC,121% (inactive),–
C[C@@H]1CC[C@@]2(OC1)O[C@H]1C[C@H]3[C@@H]4CC=C5C[C@@H](O[C@@H]6O[C@H](CO)[C@@H](O[C@@H]7O[C@@H](C)[C@H](O)[C@@H](O)[C@@H]7O)[C@H](O)[C@@H]6O[C@@H]6O[C@@H](C)[C@H](O)[C@@H](O)[C@@H]6O)CC[C@]5(C)[C@@H]4CC[C@]3(C)[C@@H]1[C@H]2C,–,3.72 µM (active)
CCOC(=O)c1c(C(C#N)=CN)c2ccc(Cl)c(Cl)c2n1C,123% (inactive),–
C#CC1(O)CCC2C3CCC4=CC(=O)CCC4(C)C3CCC21C (stereo not given),119% (inactive),–
CC=C(C)C(=O)O[C@H]1C(C)=C2[C@@H]3OC(=O)[C@@](C)(O)[C@@]3(O)[C@@H](OC(=O)CCC)C[C@](C)(OC(C)=O)[C@@H]2[C@@H]1OC(=O)CCCCCCC,–,0.0526 µM (active)
